Assay results as given in PubChem BioAssay (NCI).
Compounds without any hit were thinned out: in the full panel of roughly 83,000, 20% have a hit.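 Step 1: grow cells in 96-well plates. Step 2: add test compound at a single concentration. Step 3: incubate 48 h. Step 4: record percent growth.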 Unmarked numbers belong to inactive results. The source made the active and inactive calls. How the source made its calls: active means growth percent below 10; inactive means the rest.

Legend:
Test in all cases: NCI-60 one-dose screen, 48 h (100 = growth as untreated, 0 = no growth, -100 = all killed)
[1] = test system: SR leukemia; conditions: 10 µM unless noted
[2] = test system: RPMI-8226 leukemia; conditions: 10 µM
[3] = test system: OVCAR-8 ovarian; conditions: 10 µM unless noted
[4] = test system: OVCAR-5 ovarian; conditions: 10 µM unless noted
[5] = test system: OVCAR-4 ovarian; conditions: 10 µM unless noted
[6] = test system: IGROV1 ovarian; conditions: 10 µM unless noted
[7] = test system: OVCAR-3 ovarian; conditions: 10 µM unless noted
[8] = test system: HS 578T breast; conditions: 10 µM unless noted
[9] = test system: BT-549 breast; conditions: 10 µM unless noted
[10] = test system: MDA-MB-435 melanoma; conditions: 10 µM unless noted
[11] = test system: SW-620 colon; conditions: 10 µM unless noted
[12] = test system: MCF7 breast; conditions: 10 µM unless noted
[13] = test system: HCT-116 colon; conditions: 10 µM unless noted
[14] = test system: HCC-2998 colon; conditions: 10 µM unless noted
[15] = test system: KM12 colon; conditions: 10 µM unless noted
[16] = test system: SK-OV-3 ovarian; conditions: 10 µM
[17] = test system: NCI/ADR-RES ovarian; conditions: 10 µM unless noted
[18] = test system: T-47D breast; conditions: 10 µM

| Compound | growth [1] | growth [2] | growth [3] | growth [4] | growth [5] | growth [6] | growth [7] | growth [8] | growth [9] | growth [10] | growth [11] | growth [12] | growth [13] | growth [14] | growth [15] | growth [16] | growth [17] | growth [18] |
| --- | --- | --- | --- | --- | --- | --- | --- | --- | --- | --- | --- | --- | --- | --- | --- | --- | --- | --- |
| COc1ccc(OC)c(/C=C2\Oc3cc(O)ccc3C2=O)c1 | 75.7% | 92.2% | 85.6% | 101% | 86.7% | 89.3% | 95.8% | 80.8% | 79.8% | 82.7% | 92.2% | 94.2% | 79.2% | 99.3% | 108% |  |  |  |
| CCCN(CCC)c1ccc(/C=C/c2ccc3cc(OCC)ccc3n2)cc1 | -8.74% (active) | 35.6% | 94.6% | 110% |  | 99.6% | 132% | 66.5% | 119% | 95% | 89.6% | 84.9% | 70.4% | 94.4% |  | 104% | 93.1% | 59.1% |
| COC(=O)c1c2c(c(C)[n+]([O-])c1C)C(=O)C(NCc1ccc(O)cc1)=CC2=O | 11.1% | -2.15% (active) | 5.26% (active) | -17% (active) | -97.4% (active) | -45% (active) | -33.1% (active) | -22.5% (active) | 34.5% | -96.5% (active) | -3.33% (active) | -63.4% (active) | -6.79% (active) | -20.1% (active) | 2.07% (active) |  |  | -7.43% (active) |
| COc1cc2oc(-c3ccc(O)cc3)cc(=O)c2c(O)c1I | 79.3% | 87.1% | 96.3% | 104% |  | 114% | 117% | 103% | 96.2% | 101% | 109% | 79% | 104% | 105% | 96.5% |  | 98% | 93.1% |
| C(=C\c1ccccc1)/CN1CCN(C(c2ccccc2)c2ccccc2)CC1 | 76.4% | 77.1% | 85.7% | 101% |  | 122% | 114% | 93.4% | 92.2% |  | 90.3% | 92.4% | 95.8% | 100% | 104% | 108% | 81.7% | 79.7% |
| COc1cccc2c(=O)c3c(sc12)c(NCCN(C)C)nc1ccccc13 | -21.2% (active) | -20.1% (active) | 25.2% | 40.8% |  | 21% | 24.9% | 13.6% | 61.3% | -87.1% (active) | -69.5% (active) | 0.0828% (active) | 11% | 12.2% | -76.7% (active) |  | 29.4% | 61.3% |
| Clc1ccccc1Nc1ccc2nnc(-c3ccncc3)n2n1 | 38.6% | 96.2% | 101% | 106% |  |  | 110% | 99.6% | 101% | 98% | 114% | 95.9% | 101% | 118% | 101% | 121% | 105% | 100% |
| Clc1ccc2c(N3CCN(c4ccnc(NC5CCCCC5)n4)CC3)ccnc2c1 | -36% (active) | 2.01% (active) | 56.6% | 80.8% |  |  | 53.4% | 67.7% | 71.1% | 42.7% | 33.7% | 26.5% | 4.29% (active) | 29.2% | 35.5% | 62.7% |  | 26.1% |
| CCOC(=O)c1c(Cl)c2c(n1Cc1cc(OC)cc(OC)c1)-c1oncc1CCC2 | 4.7% (active) | 9.5% (active) | 38.9% | 49.5% |  |  | -17.6% (active) | 29.6% | 69.9% | -53% (active) |  | 10.7% | 23.9% | 55% | 29.6% | 27.5% |  | 51.7% |
| O=c1oc2ccccc2cc1-c1csc(N=Nc2c(O)[nH]c3ccc(Cl)cc23)n1 | 102% | 105% | 96.3% | 96.2% |  | 107% | 107% | 105% | 99% | 98.9% | 103% | 93.5% | 107% | 104% | 108% |  | 105% | 98.8% |
| CCN(CC)CCCNc1ccc(C)c2sc3ccccc3c(=O)c12 | -11.8% (active) | 15.4% | 43.2% | 56.4% |  | 51.9% | 68.5% |  | 76.5% | -85.7% (active) |  |  | 17.5% | -49.2% (active) | 33.2% | 56.2% | 58.4% | 43.7% |
| CCCCCCCCCCCCSC1=CC(=O)C=CC1=O | 71.5% | -8.18% (active) | 35.1% | 89.7% |  | -26.6% (active) | 73.2% | 63.8% | 16.5% | 102% | 109% | 68.9% | 78.3% | 94.3% | 48.9% | 82.3% | 59.8% | 30.6% |
| COc1ccc(Cn2c(Br)c3c(c2-c2cc(OC)c(OC)c(OC)c2)CCc2sc(N)nc2-3)cc1 | 4.41% (active) | 21.2% | 12.3% | 37.1% |  | 36.7% | -25.5% (active) | 8.13% (active) | 44.2% | -40.1% (active) | 19% | 10.1% | 6.12% (active) | 12.4% | 27.2% | 3.83% (active) | 3.87% (active) | 59.7% |
| CCOc1ccc(/C=N\N2CCCCCC2)cc1OCC | 89.6% | 83.4% | 101% | 95% |  |  | 104% | 120% | 96.2% | 53.2% | 114% | 96% | 99.5% |  | 103% | 91.6% |  | 99.1% |
| O=C(N/N=C(\CS(=O)(=O)c1ccccc1)c1cc2cc(Br)ccc2oc1=O)c1ccccc1 | 122% | 121% | 101% | 94.1% |  | 110% | 108% | 99.4% | 102% | 100% | 102% | 98.2% | 104% | 103% | 105% |  | 105% | 94.1% |
| Oc1ccc(Cl)cc1CNc1nc2ccccc2[nH]1 | -31.7% (active) | -21.2% (active) | 42.8% | 98.9% |  |  | -73.8% (active) | 89% | 58.4% | -67.3% (active) | -48.6% (active) | 18% | 12.3% | 59.3% |  | 87.1% | 38.6% | 96% |
| Clc1nc(-c2ccccn2)nc2sc3c(c12)CCCCCC3 | 66.3% | 95.5% | 87.1% | 108% |  | 89.8% | 108% | 91.3% | 85.1% | 91.4% | 102% | 54% | 84.5% | 63.4% | 91.6% | 105% | 89.3% | 42.2% |
| COc1ccc(-n2ncc3c4nc(OC)c(S(=O)(=O)c5ccccc5)cc4ccc32)cc1 | 85.9% | 95% | 52.7% | 91.3% |  | 92% | 77.2% | 43.5% | 53.1% | 83.3% | 90% | 87.9% | 59.7% | 96.7% | 90.2% | 55.8% | 73.4% | 57% |
| COC(=O)c1c2c(c(C)[n+]([O-])c1C)C(=O)C=C(NCc1ccc(Cl)cc1)C2=O | 3.91% (active) | -16.2% (active) | 2.34% (active) | -69% (active) |  | -50.9% (active) | -28.6% (active) | -19% (active) | -23.8% (active) | -96.1% (active) | -17.3% (active) | -63.2% (active) | -19.9% (active) | -34.6% (active) |  |  | -15.1% (active) | -33.8% (active) |
